LDHA inh: LDHA (human) enzyme inhibition; purified LDHA, NADH/diaphorase-resazurin fluorescence; active compounds read low; activity change, % (values are at about 110 or 230 µM); 0.15% of 480,000 active; in the data active = activity change below about -30%; inconclusive = mostly about -25% to -30%;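 note: plate controls were DMSO wells for no effect and wells without enzyme for full effect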
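Resorufin fluorescence (ex540/em590), read at 0 and 20 min after diaphorase/resazurin addition, reports the NADH left after a 5 min room-temperature reaction of 2 nM human LDH5 with 0.06 mM NADH and 0.2 mM pyruvate.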
Nrf2 inh: blocks Nrf2 signaling; A549 ARE-Fluc reporter, luciferase luminescence, 18-24 h; Potency, µM (titrated, usually from 46 µM), for the others: top-dose activity change, negative = inhibition, actives largely listed as inhibitors; 2.1% of 360,000 active; note: potency is the fitted concentration of half-maximal effect; % is set by controls: 0 for no effect and ±100 for the full control effect; nearly all actives have a fitted effect of over 60% in size
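A549 ARE_Fluc cells (5000/well, 5% FBS OPTI-MEM) pre-incubated 2 h, then treated with compounds 18-24 h at 37C/5% CO2 in concentration-response. CellTiter-Fluor viability read first; BugLite luciferase luminescence after 15 min at room temperature gives Nrf2 activity.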
A549 tox: counter-screen for Nrf2 inhibitors: cytotoxicity in A549 cells; A549 ARE-Fluc cells, CellTiter-Fluor viability, 18-24 h; Potency, µM (titrated, usually from 46 µM), inactives show top-dose activity change, negative = cytotoxicity, hits mostly inhibitors; 0.16% of 390,000 active; AID 504648; note: potency is the fitted concentration of half-maximal effect; % is set by controls: 0 for no effect and ±100 for the full control effect
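Cytotoxicity counterscreen: CellTiter-Fluor fluorescence was measured in A549 ARE_Fluc cells after 18-24 h of compound exposure in a concentration series. The subsequent BugLite luminescent read reports ARE-luciferase activity.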
ALOX12 inh: blocks human arachidonate 12S-lipoxygenase; P18054; AID 1671190; Potency, µM (series often up to 108 µM), for the others: top-dose activity change, negative = inhibition, actives largely listed as inhibitors; 1.1% of 580,000 active; purified 12hLO, xylenol orange hydroperoxide absorbance; note: potency is the fitted concentration of half-maximal effect; % is set by controls: 0 for no effect and ±100 for the full control effect
Target sequence (P18054 whole entry, looked up): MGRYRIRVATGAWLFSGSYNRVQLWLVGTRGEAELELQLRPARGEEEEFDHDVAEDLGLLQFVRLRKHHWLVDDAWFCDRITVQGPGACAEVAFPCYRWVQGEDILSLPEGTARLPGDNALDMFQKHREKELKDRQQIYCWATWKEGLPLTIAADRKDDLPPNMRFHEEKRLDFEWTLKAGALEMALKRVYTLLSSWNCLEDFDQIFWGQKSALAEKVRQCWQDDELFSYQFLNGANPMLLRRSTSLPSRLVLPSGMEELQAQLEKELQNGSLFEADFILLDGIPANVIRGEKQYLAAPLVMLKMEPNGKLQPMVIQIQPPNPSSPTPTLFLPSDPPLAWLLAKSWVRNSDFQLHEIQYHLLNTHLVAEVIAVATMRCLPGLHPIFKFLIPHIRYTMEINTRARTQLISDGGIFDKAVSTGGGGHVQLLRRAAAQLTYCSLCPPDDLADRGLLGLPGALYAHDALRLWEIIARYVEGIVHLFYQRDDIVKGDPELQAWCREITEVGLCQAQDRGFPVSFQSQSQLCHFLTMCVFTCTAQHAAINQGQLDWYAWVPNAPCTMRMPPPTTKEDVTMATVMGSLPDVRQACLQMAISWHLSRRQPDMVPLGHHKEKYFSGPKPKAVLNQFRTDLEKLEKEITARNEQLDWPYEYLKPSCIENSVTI
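Hydroperoxide product was detected by ferrous iron/xylenol orange as the 573 to 405 nm absorbance ratio. Arachidonic acid at 40 uM (final) was turned over for 30 min at room temperature by 150 nM human 12hLO, pH 7.0 Hepes buffer, after 15 min compound preincubation.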
ERG Ets-DNA blk: inhibitors of human ERG Ets domain-DNA interaction. fluorescence polarization, His-ERG Ets domain / labelled DNA. Potency, µM (titrated, usually from 76.9 µM), for inactives: at the highest dose FP activity, negative = inhibition, actives largely listed as inhibitors. 0.028% of 370,000 active. AID 624246; active = well fitted inhibition curve with a large enough effect in the polarisation, with a control signal flat; inconclusive = small, poorly fitted or top-dose-only effect, or effect the other way, or a change in a side signal; inactive = no such curve, though single readings can be large or run the other way; the % refers to the polarisation;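 note: polarization taken with two DNA probes labelled with fluorescein and Texas red; potency is the fitted concentration of half-maximal effect; % of control where 0% means no effect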
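His-tagged ERG Ets domain (1 uM in the protein solution; 300mM KCl, 50mM Tris-HCl, 1mM EDTA, 1mM DTT, pH 7.5) received compound, then a probe mix of 5 nM fluorescein-DNA and 100nM Texas-615-DNA. Fluorescence polarization was read for both dyes.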
Nrf2 activator: activates Nrf2 signaling; 0.31% of 410,000 active; Potency, µM (highest dose often 46.1 µM), for the others: at the top dose activation, usual class: activators; AREc32 ARE-luciferase reporter (MCF7-derived line), luminescence, 24 h; AID 624171; note: potency is the fitted concentration of half-maximal effect; % of control where 0% means no effect; nearly all actives have a fitted effect of over 65% in size
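Each well held 1000 AREc32 cells, which were incubated with compound for 24 hr at 37 deg C after overnight attachment, and ARE reporter activity was quantified by firefly luciferase luminescence.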
* marks the source's active call; other numbers are inactive results; i = inactive; ? = inconclusive; . = no result given; [ ] = dose if it differs, or a comment. Hits are enriched below; roughly 2.7% of the tested compounds scored in any of these assays. Unless noted, calls come from the whole dose curve; as a rule, active = well fitted curve in the direction sought with a large enough effect; inconclusive = small, poorly fitted or top-dose-only effect, or another doubt; inactive = no such curve, though single readings can be large; an effect the other way counts as inactive or inconclusive.

SMILES | LDHA inh | Nrf2 inh | A549 tox | ALOX12 inh | ERG Ets-DNA blk | Nrf2 activator
COCc1nnc(NC(=O)c2ccc(S(=O)(=O)N(C)Cc3ccccc3)cc2)o1 | -8.8 | ? | ? | -6.4% | 5.3% | -0.9%
COc1ccc(/C=C2\CCCC3C2=NN(C(=O)CSc2ncn[nH]2)C3c2ccc(OC)cc2)cc1 (configuration not stated) | -4.8 | ? | -14.9% | -3.2% | 1.6% | 2.5%
O=C(NC(=S)Nc1cccc(O)c1)c1ccco1 | -16.8 | ? | 1.7% | ? | -2.3% | 11.2µM*
O=C(N/N=C/c1ccc([N+](=O)[O-])s1)c1cccc(Br)c1 | -8.6 | 20.6µM* | ? | -4.4% | -2.8% | 0.0%
CCc1nnc(NC(=O)c2ccc(S(=O)(=O)N(CC(C)C)CC(C)C)cc2)o1 | -3.6 | 16.4µM* | ? | 11.3% | -13.7% | -0.9%
CC(=O)c1c(C)[nH]c(C(=O)Nc2cc(S(=O)(=O)N3CCCCC3)ccc2C)c1C | 2.6 | ? | 2.0% | 4.6% | -5.1% | 10.1%
CCCCOC(=O)c1ccc(NC(=O)CCc2ncc(-c3ccccc3)o2)cc1 | 9.8 | . | . | 57.1% | . | .
COc1ccc2[nH]c3c(N4CCc5ccccc5C4)ncnc3c2c1 | 3.6 | 16.4µM* | 18.4µM* | ? | 2.4% | -2.4%
COc1ccc(OC)c(NC(=O)c2cc3c(Cl)nc4ccccc4c3s2)c1 | -5.2 | -9.5% | -2.7% | 1.4% | 7.3% | -0.5%
O=C(c1ccc(S(=O)(=O)Cc2cc(F)ccc2F)c([N+](=O)[O-])c1)N1CCOCC1 | 2.1 | . | . | -10.9% | . | 12.6µM*
Cc1ccc(CNc2cc(-c3nn4c(C)nnc4s3)ccc2C)s1 | -1.1 | 16.4µM* | -12.6% | -2.2% | 6.6% | 7.0%
CC(C)(C)c1ccc2c(c1)OC(C(=O)N/N=C\c1ccccn1)CO2 (configuration not stated) | -1.8 | 16.4µM* | -10.3% | 28.5% | 3.7% | -0.4%
CCn1c(CSc2n[nH]c(N)n2)nc2cc(C(=O)O)ccc21 | 6.2 | -1.8% | 2.6% | -2.2% | 15.8µM* | -0.3%
Cc1csc2c(N3CCN(C(=O)Nc4ccccc4)CC3)ncnc12 | -5.5 | 8.2µM* | -2.6% | 2.4% | -15.8% | 4.0%
O=C(O)CSc1cc(NS(=O)(=O)c2ccc(Cl)cc2)c2ccccc2c1O | 47.6 | -9.7% | -8.8% | 2.82µM* | -6.0% | -3.5%
COc1cccc(Nc2ccccc2C(=O)O)c1 | 0.7 | ? | 1.1% | -13.7% | -2.8% | 0.6%
CC(=O)NC(=S)NNC(=O)c1ccc(-c2ccccc2)cc1 | -7.1 | . | . | ? | . | .
O=C(Nc1ccc2oc(=O)ccc2c1)c1ccc(-c2cccc([N+](=O)[O-])c2)o1 | -10.4 | 23.1µM* | ? | ? | -5.4% | 4.4%
COc1ccc(/C=C2/SC(=S)N(CCCC(=O)Nc3ccccc3C(=O)O)C2=O)cc1 | -4.6 | ? | -1.7% | ? | 3.3% | -1.8%
Nc1nccnc1C(=O)NCCC(c1ccccc1)c1ccccc1 | 7.4 | . | . | 42.4% | . | .
Cn1ncc(S(=O)(=O)Cc2ccccc2)c(Cl)c1=O | -7.1 | 9.7% | 1.0% | 14.1µM* | 2.7% | -0.6%
Cn1c(=O)cc(C(=O)NC2CCCc3c2[nH]c2ccccc32)c2ccccc21 (configuration not stated) | . | . | . | 39.8µM* | . | .
N#C/C(=C/c1ccc2c(c1)OCO2)c1nc2ccccc2[nH]1 | 0.5 | . | . | ? | . | .
CN(C)c1ccc2nnc(-c3cc(C(=O)Nc4cccc(Cl)c4)ccn3)n2n1 | . | . | . | 12.9%[176 µM] | . | .
CC(C)(C)c1ccc(C(=O)NCCC(=O)O)cc1 | 3.8 | . | . | -3.0% | . | .
SMILES | LDHA inh | Nrf2 inh | A549 tox | ALOX12 inh | ERG Ets-DNA blk | Nrf2 activator
Cc1[nH]c(-c2ccccc2)nc1C(=O)O | 2.0 | . | . | 1.1% | . | .
COc1ccccc1C(=O)NC(=S)Nc1ccc(N2CCN(C(=O)c3ccco3)CC2)cc1 | -0.4 | 20.6µM* | -17.0% | ? | 6.7% | -0.8%
Cc1onc(-c2ccccc2Cl)c1C(=O)NCc1nc(-c2ccc(C(F)(F)F)cc2)no1 | 1.7 | 25.9µM* | 0.1% | 80.1% | 14.4% | 1.8%
CCC(=O)NC(c1ccc(C)cc1)c1cc([N+](=O)[O-])c2cccnc2c1O (configuration not stated) | 1.0 | 23.1µM* | -19.4% | 11.2µM* | -2.4% | -0.5%
C#CCOCCOCCOCCNc1nc(N2CCN(C(=O)CCCCCCCCCCNC(=O)[C@H]([C@@H](C)CC)n3cc(CCCCN=C(N)N)nn3)CC2)nc(N2CCN(C(=O)CCCCCCCCCCNC(=O)[C@@H]([C@H](C)O)n3cc(C)nn3)CC2)n1 | 0.7 | 23.1µM* | ? | . | 10.0% | -3.4%
COc1ccccc1S(=O)(=O)NCc1ccc(C(=O)Nc2ccc(N3CCCCC3)cc2)cc1 | -4.6 | . | . | ? | . | .
COc1ccc(OC)c(Nc2cc3ccccc3c(=O)[nH]2)c1 | 15.2 | -12.9% | -1.7% | -12.1% | 15.0% | 10.4%
CC(C)CNc1ncnc2c1cnn2Cc1ccccc1Cl | -2.0 | -3.5% | 9.7% | -16.2% | -9.5% | -2.4%
N#Cc1cccc(C(=O)NCCCc2nc3ccccc3[nH]2)c1 | 1.8 | . | . | ? | . | .
Cc1cccc(Cc2c(C)nc3c(C(=O)NCc4ccco4)cnn3c2C)c1 | 8.0 | 23.1µM* | ? | ? | 9.5% | 14.8%
O=C1NC(=S)S/C1=C\c1cccc([N+](=O)[O-])c1 | -19.1 | 18.4µM* | ? | -22.4% | -9.2% | 4.4%
O=C(Sc1cccc2cccnc12)c1ccccc1Cl | 4.2 | . | . | -18.1% | . | .
Cc1cc(F)ccc1S(=O)(=O)Nc1ccc(N2CCCC2)c(F)c1 | 10.0 | . | . | 3.98µM* | . | .
NC(=O)C1=C(Nc2ccc3ccccc3c2)c2ccccc2S1(=O)=O | 3.4 | . | . | ? | . | .
CCn1nc(-c2ccc(C)c(S(=O)(=O)NCc3ccccc3)c2)c2c(c1=O)CCCC2 | -15.5 | . | . | -14.0% | . | .
Cc1cccc(Cn2cc(/C=C(\C#N)C(N)=O)c3ccccc32)c1 | 9.2 | . | . | -29.2% | . | .
CCOC(=O)c1ccc(NC(=O)c2nsc3ccccc23)cc1 | 0.5 | 2.0% | 0.8% | 44.7µM* | -4.1% | -5.5%
CN1CCN(C(=O)c2cnc(N3CCOCC3)c3ccccc23)CC1 | 3.8 | . | . | 4.6% | . | .
COc1cccc2c1C(=N)c1c(O)c3c(c(O)c1C2=O)CC(O)(C(C)=O)CC3OC1CC(N)C(O)C(C)O1 (configuration not stated) | 25.5 | ? | ? | . | ? | -1.4%
C/C(=N\Nc1nc(-c2ccccc2)cs1)c1cccs1 | 0.3 | ? | -14.4% | 44.7µM* | 3.1% | 17.2%

Assay outcomes as filed in PubChem BioAssay.
